SMILES strings stand for the structures. Compounds without any hit were thinned out: in the full panel of roughly 83,000, 20% have a hit.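 Growth was measured after 48 h exposure to one concentration of compound in 96-well plates. Values under 10 count as active.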 A number with no mark means an inactive call. Active and inactive are the calls of the source.

From PubChem BioAssay (NCI) come the findings set out here.

Among the test systems are T-47D breast; BT-549 breast; MDA-MB-435 melanoma; SW-620 colon; MCF7 breast; HCT-116 colon; KM12 colon; HCC-2998 colon.
Common to all, as to assay: NCI-60 one-dose screen, 48 h (100 = growth as untreated, 0 = no growth, -100 = all killed)
Settings in all cases: 10 µM unless noted

Take `COC(=O)c1c2c(c(C)[n+]([O-])c1C)C(=O)C=C(NCc1ccc(Br)cc1)C2=O`: the growth in the assay with T-47D breast is -42.8% (active); in the assay on BT-549 breast, -93.5% (active); in the assay with MDA-MB-435 melanoma, -92.8% (active); in the assay with SW-620 colon, -17.2% (active); in the assay on MCF7 breast, -56.9% (active); in the assay on HCT-116 colon it was -17.2% (active). In addition, the growth with KM12 colon is -11.3% (active).
For `COC(=O)c1c2c(c(C)[n+]([O-])c1C)C(=O)C=C(NCc1ccc(OC)cc1)C2=O`, the growth was -31% (active) in the assay on T-47D breast; -88.8% (active) in the assay with BT-549 breast; -91.6% (active) with MDA-MB-435 melanoma; 0.249% (active) in the assay on SW-620 colon; -55.1% (active) in the assay with MCF7 breast; -11.6% (active) in the assay with HCT-116 colon. In the assay on KM12 colon, the growth was -3.93% (active).
Consider `CCOC(=O)c1c(C)c2c(n1C)CSc1cc(C(=O)c3ccccc3)c(=O)[nH]c1-2`, for which the growth is 72.3% [100 µM] in the assay with T-47D breast; 93.7% [100 µM] in the assay on BT-549 breast; 84.6% [100 µM] in the assay with MDA-MB-435 melanoma; 93.8% [100 µM] with SW-620 colon; 90.6% [100 µM] in the assay on MCF7 breast; 85.8% [100 µM] in the assay with HCT-116 colon. Besides, the growth with HCC-2998 colon was 106% [100 µM]; in the assay on KM12 colon it was 97.4% [100 µM].
Take `O=C(Nc1ccc(NC(=O)c2cc(=O)[nH]c3ccccc23)cc1)Nc1cccc(C(F)(F)F)c1`: the growth with T-47D breast is 58.1%; in the assay with BT-549 breast, 62.8%; in the assay with MDA-MB-435 melanoma, 77.1%; in the assay on SW-620 colon, 59.6%; in the assay on MCF7 breast, 70.7%; in the assay on HCT-116 colon, 41.1%. Also, the growth in the assay with KM12 colon is 53.3%.
Turning to `COC(=O)c1cc(-c2ccccc2)[nH]c1N/N=C/c1c(Cl)cccc1Cl`, the growth was 38.5% with T-47D breast; 24.1% with BT-549 breast; -26.9% (active) with MDA-MB-435 melanoma; 13.3% in the assay with SW-620 colon; -38.2% (active) in the assay on MCF7 breast; -1.99% (active) in the assay on HCT-116 colon. For the same molecule, in the assay with KM12 colon, the growth was 10.2%.
`CCCCCOc1ccc(C(=O)/C(Br)=C/C(=O)O)cc1`: the growth with T-47D breast was 92.6%; with BT-549 breast, 110%; in the assay on MDA-MB-435 melanoma, 104%; in the assay on SW-620 colon, 111%; in the assay on MCF7 breast, 91.7%; with HCT-116 colon, 89.2%. In addition, in the assay with KM12 colon, the growth was 107%.
Turning to `COc1ccc(-c2nc(/C=C3\SC(=NCc4ccccc4)NC3=O)c3ccccn23)cc1`, the growth in the assay with T-47D breast was -67% (active); in the assay on BT-549 breast, -92.9% (active); in the assay on MDA-MB-435 melanoma, -4.34% (active); in the assay on SW-620 colon, -55.5% (active); with MCF7 breast, -62.2% (active); with HCT-116 colon, -97.2% (active). Besides, in the assay with KM12 colon, the growth was -78% (active).
For the molecule `Cc1cc(Cl)ccc1Nc1nc(C(F)(F)F)ccc1C(=O)N/N=C/c1ccc([N+](=O)[O-])cc1`, the growth in the assay with T-47D breast is -1.52% (active); with BT-549 breast it was 6.01% (active); in the assay on MDA-MB-435 melanoma, 6.79% (active); in the assay with SW-620 colon it was 93.4%; with MCF7 breast, -47.7% (active); in the assay on HCT-116 colon it was 6.32% (active). For the same molecule, in the assay with KM12 colon, the growth was -20.6% (active).
As for `CNc1nc(S(=O)c2ccc(C#N)cc2)nc2ccccc12` (stereo unspecified), the growth with T-47D breast is 62.4%; in the assay with BT-549 breast it was 74.6%; in the assay with MDA-MB-435 melanoma it was 88%; with SW-620 colon, 76%; in the assay on MCF7 breast, 72.1%; in the assay with HCT-116 colon it was 51.4%. For the same molecule, in the assay on KM12 colon, the growth is 99%.
Consider `O=C1Nc2ccccc2/C1=C\c1nc(-c2ccccc2)n2ccccc12`, for which the growth is 43.1% with T-47D breast; 85.5% in the assay with BT-549 breast; 90.5% in the assay with MDA-MB-435 melanoma; 103% in the assay on SW-620 colon; 52.9% in the assay with MCF7 breast; 76.3% with HCT-116 colon. For the same molecule, the growth in the assay with KM12 colon is 74.3%.
Consider `Cc1cc2c([nH]1)CSc1cc(S(=O)(=O)c3ccccc3)c(=O)[nH]c1-2`, for which the growth in the assay on T-47D breast was 4.92% [100 µM] (active); with BT-549 breast, -12.2% [100 µM] (active); in the assay with MDA-MB-435 melanoma, 10.6% [100 µM]; in the assay with SW-620 colon, 23.8% [100 µM]; with MCF7 breast, -0.665% [100 µM] (active); with HCT-116 colon, 1.35% [100 µM] (active). The growth in the assay on HCC-2998 colon is 12.4% [100 µM]; in the assay on KM12 colon it was -37.2% [100 µM] (active).
In the case of `COc1ccc2c(c1)[n+]([O-])c(C(=O)/C=C/C=C(\Cl)c1cc(OC)c(OC)c(OC)c1)c(C)[n+]2[O-]`, the growth was 87.1% with T-47D breast; 74.9% in the assay with BT-549 breast; 93% in the assay with MDA-MB-435 melanoma; 103% in the assay with SW-620 colon; 83.4% with MCF7 breast; 80.6% with HCT-116 colon. Besides, in the assay on KM12 colon, the growth is 101%.
Turning to `C1=CN2CC(c3ccccc3)=NNC2c2ccccc21` (stereo unspecified), the growth in the assay on T-47D breast was 88.7%; in the assay on BT-549 breast, 61.7%; in the assay with MDA-MB-435 melanoma, 96.5%; in the assay with SW-620 colon, 96.7%; with MCF7 breast, 67.3%; in the assay on HCT-116 colon, 85.6%. Further, the growth in the assay on KM12 colon was 99.4%.
As for `O=[N+]([O-])/C(=C/C=C/c1ccccc1)c1ccccc1`, the growth with T-47D breast was 46.4%; in the assay with BT-549 breast it was 103%; with MDA-MB-435 melanoma, 70.6%; in the assay on SW-620 colon, 5.75% (active); in the assay with MCF7 breast, 23.5%; in the assay with HCT-116 colon, -5.29% (active). For the same molecule, in the assay on KM12 colon, the growth is 38.8%.
Regarding `N#Cc1c(NC(=O)c2ccccc2)sc2c1CCC(=O)C2`, the growth is -24.8% (active) in the assay on T-47D breast; 16.2% in the assay with BT-549 breast; 2.87% (active) in the assay on MDA-MB-435 melanoma; 11.6% with SW-620 colon; 4.73% (active) in the assay with MCF7 breast; 5.81% (active) in the assay on HCT-116 colon. For the same molecule, the growth in the assay on KM12 colon was 8.5% (active).
As to `Cc1cccnc1NC(=S)Nc1ncccc1C`, the growth is 99.7% with T-47D breast; 96.1% in the assay on BT-549 breast; 83.9% in the assay with MDA-MB-435 melanoma; 111% in the assay with SW-620 colon; 82.9% with MCF7 breast; 101% in the assay with HCT-116 colon. Also, the growth in the assay with KM12 colon is 107%.
On to `Cc1nc(-c2ccccc2)cc2c(O)c(C(=O)NN)[nH]c(=O)c12`, for which the growth was 92.4% with T-47D breast; 193% in the assay with BT-549 breast; 109% with MDA-MB-435 melanoma; 97.5% in the assay on SW-620 colon; 77.8% in the assay on MCF7 breast; 110% in the assay on HCT-116 colon. Besides, the growth in the assay with KM12 colon was 115%.
